Data as given in ChEMBL document CHEMBL1961873, “Compounds: GSK PKIS; Assays: Nanosyn kinase panel” (2012).

Assays:
[1] = target: Death-associated protein kinase 1 (Homo sapiens) (UniProt P53355); details: at 1 µM;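 note: each value is a mean inhibition figure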
[2] = target: T1, Serine/threonine-protein kinase DCLK2 (Homo sapiens) (UniProt Q8N568); details: at 0.1 µM
T1 sequence (whole entry): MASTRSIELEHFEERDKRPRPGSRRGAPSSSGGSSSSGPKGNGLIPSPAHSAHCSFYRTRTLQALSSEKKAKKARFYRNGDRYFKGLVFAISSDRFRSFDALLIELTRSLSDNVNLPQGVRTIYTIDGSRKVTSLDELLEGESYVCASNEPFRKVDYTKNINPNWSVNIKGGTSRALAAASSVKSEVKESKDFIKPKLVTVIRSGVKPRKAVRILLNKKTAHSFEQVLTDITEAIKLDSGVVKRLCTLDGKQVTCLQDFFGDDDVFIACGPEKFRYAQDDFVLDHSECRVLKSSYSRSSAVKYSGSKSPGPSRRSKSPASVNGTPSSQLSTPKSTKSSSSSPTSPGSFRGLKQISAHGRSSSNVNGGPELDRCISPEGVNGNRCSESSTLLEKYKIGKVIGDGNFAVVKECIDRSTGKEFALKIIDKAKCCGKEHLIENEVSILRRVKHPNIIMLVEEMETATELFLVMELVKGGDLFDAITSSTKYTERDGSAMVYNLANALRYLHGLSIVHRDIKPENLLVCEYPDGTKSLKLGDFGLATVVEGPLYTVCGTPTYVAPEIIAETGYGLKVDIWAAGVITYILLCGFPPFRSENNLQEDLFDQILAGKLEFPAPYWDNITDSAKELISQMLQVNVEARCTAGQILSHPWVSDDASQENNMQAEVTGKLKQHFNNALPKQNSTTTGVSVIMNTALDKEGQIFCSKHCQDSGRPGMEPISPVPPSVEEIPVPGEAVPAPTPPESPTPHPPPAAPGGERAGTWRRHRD

[3] = target: T1, Serine/threonine-protein kinase DCLK2 (Homo sapiens); details: at 1 µM
[4] = target: MAP kinase-activated protein kinase 2 (Homo sapiens) (UniProt P49137); details: at 0.1 µM
[5] = target: MAP kinase-activated protein kinase 2 (Homo sapiens) (UniProt P49137); details: at 1 µM
[6] = target: MAP kinase-activated protein kinase 3 (Homo sapiens) (UniProt Q16644); details: at 0.1 µM
[7] = target: MAP kinase-activated protein kinase 3 (Homo sapiens) (UniProt Q16644); details: at 1 µM
[8] = target: Serine/threonine-protein kinase MARK1 (Homo sapiens) (UniProt Q9P0L2); details: at 0.1 µM
[9] = target: Serine/threonine-protein kinase MARK1 (Homo sapiens) (UniProt Q9P0L2); details: at 1 µM
[10] = target: MAP/microtubule affinity-regulating kinase 3 (Homo sapiens) (UniProt P27448); details: at 0.1 µM
[11] = target: MAP/microtubule affinity-regulating kinase 3 (Homo sapiens) (UniProt P27448); details: at 1 µM
[12] = target: T2, MAP/microtubule affinity-regulating kinase 4 (Homo sapiens) (UniProt Q96L34); details: at 0.1 µM
T2 sequence (whole entry): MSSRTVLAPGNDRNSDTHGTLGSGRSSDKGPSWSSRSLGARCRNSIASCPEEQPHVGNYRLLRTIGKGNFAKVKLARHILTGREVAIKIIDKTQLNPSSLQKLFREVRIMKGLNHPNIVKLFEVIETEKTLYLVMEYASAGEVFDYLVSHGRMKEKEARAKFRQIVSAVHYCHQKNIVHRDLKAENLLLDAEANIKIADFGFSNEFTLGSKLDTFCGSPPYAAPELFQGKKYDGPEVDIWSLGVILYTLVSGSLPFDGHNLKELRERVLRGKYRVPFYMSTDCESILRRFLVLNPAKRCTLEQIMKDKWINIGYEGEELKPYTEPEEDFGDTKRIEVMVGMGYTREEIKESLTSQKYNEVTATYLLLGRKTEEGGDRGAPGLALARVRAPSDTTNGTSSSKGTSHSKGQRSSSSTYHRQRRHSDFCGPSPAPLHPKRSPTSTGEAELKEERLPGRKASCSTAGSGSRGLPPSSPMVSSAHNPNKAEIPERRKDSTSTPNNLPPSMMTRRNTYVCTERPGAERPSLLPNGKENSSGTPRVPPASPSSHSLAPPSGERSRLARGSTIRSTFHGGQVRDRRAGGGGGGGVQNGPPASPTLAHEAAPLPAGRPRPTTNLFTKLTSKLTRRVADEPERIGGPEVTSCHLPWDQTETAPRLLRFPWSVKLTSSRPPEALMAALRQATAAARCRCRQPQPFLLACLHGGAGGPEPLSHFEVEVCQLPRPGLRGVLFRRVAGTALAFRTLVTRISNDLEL

[13] = target: T2, MAP/microtubule affinity-regulating kinase 4 (Homo sapiens); details: at 1 µM
[14] = target: Maternal embryonic leucine zipper kinase (Homo sapiens) (UniProt Q14680); details: at 0.1 µM
[15] = target: Maternal embryonic leucine zipper kinase (Homo sapiens) (UniProt Q14680); details: at 1 µM
[16] = target: MAP kinase-interacting serine/threonine-protein kinase 1 (Homo sapiens) (UniProt Q9BUB5); details: at 0.1 µM
[17] = target: MAP kinase-interacting serine/threonine-protein kinase 1 (Homo sapiens) (UniProt Q9BUB5); details: at 1 µM
[18] = target: MAP kinase-interacting serine/threonine-protein kinase 2 (Homo sapiens) (UniProt Q9HBH9); details: at 0.1 µM
[19] = target: MAP kinase-interacting serine/threonine-protein kinase 2 (Homo sapiens) (UniProt Q9HBH9); details: at 1 µM
[20] = target: Serine/threonine-protein kinase MARK2 (Homo sapiens) (UniProt Q7KZI7); details: at 0.1 µM;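 note: mean percent inhibition of PAR-1Balpha kinase activity, reported from the GSK PKIS screen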
Serine/threonine-protein kinase MARK2 (Homo sapiens), sequence (Q7KZI7 whole entry): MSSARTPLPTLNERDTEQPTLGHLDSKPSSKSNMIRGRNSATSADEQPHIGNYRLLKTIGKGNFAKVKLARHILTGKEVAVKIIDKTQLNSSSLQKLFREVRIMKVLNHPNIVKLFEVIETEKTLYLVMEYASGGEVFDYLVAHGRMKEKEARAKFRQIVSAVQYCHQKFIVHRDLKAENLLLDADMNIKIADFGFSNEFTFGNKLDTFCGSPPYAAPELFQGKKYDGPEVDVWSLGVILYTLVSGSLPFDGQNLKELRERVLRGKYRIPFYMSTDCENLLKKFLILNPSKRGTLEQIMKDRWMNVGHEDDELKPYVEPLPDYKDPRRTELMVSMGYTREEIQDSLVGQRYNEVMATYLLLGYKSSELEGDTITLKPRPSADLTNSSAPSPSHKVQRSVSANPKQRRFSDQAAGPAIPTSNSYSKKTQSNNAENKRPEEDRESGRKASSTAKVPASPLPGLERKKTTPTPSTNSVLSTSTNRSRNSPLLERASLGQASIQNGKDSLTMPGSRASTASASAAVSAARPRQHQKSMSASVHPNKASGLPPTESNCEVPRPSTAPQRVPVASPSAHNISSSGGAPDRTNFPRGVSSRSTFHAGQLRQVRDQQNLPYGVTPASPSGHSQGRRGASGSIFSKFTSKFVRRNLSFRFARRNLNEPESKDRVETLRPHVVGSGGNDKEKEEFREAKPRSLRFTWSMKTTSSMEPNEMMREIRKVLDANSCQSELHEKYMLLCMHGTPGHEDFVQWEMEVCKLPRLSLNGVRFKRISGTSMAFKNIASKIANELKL

MAP kinase-interacting serine/threonine-protein kinase 2 (Homo sapiens), sequence (Q9HBH9 whole entry, looked up): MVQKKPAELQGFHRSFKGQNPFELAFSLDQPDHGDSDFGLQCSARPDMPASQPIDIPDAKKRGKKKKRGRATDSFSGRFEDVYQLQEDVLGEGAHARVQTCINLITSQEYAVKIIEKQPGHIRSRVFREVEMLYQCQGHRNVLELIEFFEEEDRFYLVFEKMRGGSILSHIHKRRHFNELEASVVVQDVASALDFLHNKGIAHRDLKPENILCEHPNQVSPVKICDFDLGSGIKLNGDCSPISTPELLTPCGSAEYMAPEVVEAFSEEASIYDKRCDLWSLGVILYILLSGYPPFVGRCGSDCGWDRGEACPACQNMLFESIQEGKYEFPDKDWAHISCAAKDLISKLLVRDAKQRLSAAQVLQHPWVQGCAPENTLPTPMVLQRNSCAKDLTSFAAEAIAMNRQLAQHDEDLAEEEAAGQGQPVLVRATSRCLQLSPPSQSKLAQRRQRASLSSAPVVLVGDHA
MAP kinase-interacting serine/threonine-protein kinase 1 (Homo sapiens), sequence (Q9BUB5 whole entry, looked up): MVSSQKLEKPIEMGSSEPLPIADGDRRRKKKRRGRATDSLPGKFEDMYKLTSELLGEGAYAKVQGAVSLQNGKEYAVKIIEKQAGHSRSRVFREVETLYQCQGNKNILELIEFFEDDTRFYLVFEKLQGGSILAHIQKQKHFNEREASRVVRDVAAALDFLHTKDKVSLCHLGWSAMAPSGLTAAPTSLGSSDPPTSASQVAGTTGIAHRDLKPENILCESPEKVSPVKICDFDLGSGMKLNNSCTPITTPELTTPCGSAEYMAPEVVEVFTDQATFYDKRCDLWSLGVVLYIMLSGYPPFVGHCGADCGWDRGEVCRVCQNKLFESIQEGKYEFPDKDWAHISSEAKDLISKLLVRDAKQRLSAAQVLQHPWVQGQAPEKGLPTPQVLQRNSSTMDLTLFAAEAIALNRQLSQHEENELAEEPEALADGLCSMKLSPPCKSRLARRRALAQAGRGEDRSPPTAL
MAP/microtubule affinity-regulating kinase 3 (Homo sapiens), sequence (P27448 whole entry, looked up): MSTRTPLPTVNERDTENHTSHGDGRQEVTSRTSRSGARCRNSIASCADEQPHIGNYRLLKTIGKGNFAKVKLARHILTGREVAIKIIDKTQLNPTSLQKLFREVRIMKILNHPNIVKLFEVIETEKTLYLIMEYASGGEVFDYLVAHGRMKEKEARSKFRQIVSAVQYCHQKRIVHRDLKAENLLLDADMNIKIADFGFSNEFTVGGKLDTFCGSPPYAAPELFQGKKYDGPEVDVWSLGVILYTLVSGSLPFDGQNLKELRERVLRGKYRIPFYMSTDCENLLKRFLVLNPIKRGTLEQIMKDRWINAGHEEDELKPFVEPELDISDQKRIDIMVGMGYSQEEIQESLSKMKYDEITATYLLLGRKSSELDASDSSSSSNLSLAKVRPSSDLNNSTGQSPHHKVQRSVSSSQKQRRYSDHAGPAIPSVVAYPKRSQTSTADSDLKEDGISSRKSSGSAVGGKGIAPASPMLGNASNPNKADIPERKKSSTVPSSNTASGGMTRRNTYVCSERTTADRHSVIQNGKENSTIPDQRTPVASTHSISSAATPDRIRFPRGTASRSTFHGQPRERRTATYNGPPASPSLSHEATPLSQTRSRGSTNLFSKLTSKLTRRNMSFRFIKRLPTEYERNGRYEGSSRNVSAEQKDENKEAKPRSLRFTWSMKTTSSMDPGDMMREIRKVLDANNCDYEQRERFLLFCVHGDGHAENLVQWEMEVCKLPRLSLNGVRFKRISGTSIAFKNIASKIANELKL
MAP kinase-activated protein kinase 2 (Homo sapiens), sequence (P49137 whole entry, looked up): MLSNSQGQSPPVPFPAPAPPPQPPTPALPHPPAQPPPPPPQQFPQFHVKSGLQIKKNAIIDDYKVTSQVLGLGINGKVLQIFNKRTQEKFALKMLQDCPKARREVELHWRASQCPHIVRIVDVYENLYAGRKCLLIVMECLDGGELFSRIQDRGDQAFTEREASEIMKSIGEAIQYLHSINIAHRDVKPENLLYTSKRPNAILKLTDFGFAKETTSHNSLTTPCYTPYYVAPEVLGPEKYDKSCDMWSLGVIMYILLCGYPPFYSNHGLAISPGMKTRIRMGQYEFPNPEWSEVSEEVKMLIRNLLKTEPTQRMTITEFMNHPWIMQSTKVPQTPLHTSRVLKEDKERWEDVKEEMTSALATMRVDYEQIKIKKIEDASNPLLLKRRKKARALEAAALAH
Death-associated protein kinase 1 (Homo sapiens), sequence (P53355 whole entry, looked up): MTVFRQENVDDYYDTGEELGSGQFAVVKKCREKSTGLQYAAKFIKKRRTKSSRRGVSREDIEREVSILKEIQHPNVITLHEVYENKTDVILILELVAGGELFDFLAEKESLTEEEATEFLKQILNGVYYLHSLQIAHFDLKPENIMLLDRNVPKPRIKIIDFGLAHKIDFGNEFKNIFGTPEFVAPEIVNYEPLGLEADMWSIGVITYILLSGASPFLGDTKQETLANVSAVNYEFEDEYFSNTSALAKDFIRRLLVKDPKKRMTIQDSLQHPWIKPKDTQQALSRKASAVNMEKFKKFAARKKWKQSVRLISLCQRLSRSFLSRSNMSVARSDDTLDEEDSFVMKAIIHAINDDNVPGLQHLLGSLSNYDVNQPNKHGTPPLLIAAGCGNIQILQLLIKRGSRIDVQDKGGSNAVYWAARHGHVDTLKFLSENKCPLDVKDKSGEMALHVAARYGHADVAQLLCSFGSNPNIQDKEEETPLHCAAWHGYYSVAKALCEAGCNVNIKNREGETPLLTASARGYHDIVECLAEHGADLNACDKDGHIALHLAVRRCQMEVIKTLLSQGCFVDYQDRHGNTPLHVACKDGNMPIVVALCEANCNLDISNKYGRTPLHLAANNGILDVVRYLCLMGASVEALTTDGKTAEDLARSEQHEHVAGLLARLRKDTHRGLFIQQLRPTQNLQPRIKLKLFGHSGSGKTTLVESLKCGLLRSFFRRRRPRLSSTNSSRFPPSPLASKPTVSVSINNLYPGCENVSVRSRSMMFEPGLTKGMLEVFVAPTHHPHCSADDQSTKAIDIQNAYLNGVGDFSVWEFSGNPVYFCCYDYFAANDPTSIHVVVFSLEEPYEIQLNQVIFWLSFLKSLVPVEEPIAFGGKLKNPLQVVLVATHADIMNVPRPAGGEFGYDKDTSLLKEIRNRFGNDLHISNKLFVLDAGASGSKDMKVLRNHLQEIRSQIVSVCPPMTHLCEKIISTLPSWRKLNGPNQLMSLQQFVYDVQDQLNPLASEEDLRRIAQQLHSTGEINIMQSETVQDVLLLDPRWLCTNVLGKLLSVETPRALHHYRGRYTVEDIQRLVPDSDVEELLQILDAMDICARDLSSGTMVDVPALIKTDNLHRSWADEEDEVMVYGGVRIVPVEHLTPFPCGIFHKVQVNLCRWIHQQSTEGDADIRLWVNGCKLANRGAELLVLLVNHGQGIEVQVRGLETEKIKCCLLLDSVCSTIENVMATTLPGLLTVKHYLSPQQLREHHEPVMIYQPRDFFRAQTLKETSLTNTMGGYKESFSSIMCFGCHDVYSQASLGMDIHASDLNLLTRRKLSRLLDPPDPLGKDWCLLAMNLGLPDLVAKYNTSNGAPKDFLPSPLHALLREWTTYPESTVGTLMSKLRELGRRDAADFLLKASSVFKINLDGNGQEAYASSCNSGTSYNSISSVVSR
MAP kinase-activated protein kinase 3 (Homo sapiens), sequence (Q16644 whole entry, looked up): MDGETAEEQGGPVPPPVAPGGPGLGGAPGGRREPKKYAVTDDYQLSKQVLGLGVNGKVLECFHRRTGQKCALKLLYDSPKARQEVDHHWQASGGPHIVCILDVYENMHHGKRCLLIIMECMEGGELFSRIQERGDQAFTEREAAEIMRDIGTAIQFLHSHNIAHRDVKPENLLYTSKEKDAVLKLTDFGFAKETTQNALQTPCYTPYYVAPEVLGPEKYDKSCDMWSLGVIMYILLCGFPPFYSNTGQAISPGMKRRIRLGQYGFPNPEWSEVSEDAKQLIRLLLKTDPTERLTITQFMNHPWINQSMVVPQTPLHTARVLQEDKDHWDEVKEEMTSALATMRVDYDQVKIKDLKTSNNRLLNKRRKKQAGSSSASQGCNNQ

| SMILES | inhibition [1] | inhibition [2] | inhibition [3] | inhibition [4] | inhibition [5] | inhibition [6] | inhibition [7] | inhibition [8] | inhibition [9] | inhibition [10] | inhibition [11] | inhibition [12] | inhibition [13] | inhibition [14] | inhibition [15] | inhibition [16] | inhibition [17] | inhibition [18] | inhibition [19] | inhibition [20] |
| --- | --- | --- | --- | --- | --- | --- | --- | --- | --- | --- | --- | --- | --- | --- | --- | --- | --- | --- | --- | --- |
| COc1ccc2c(-c3ccnc(Nc4cccc(OC(F)(F)F)c4)n3)cnn2n1 | 5.37% | 0.72% | 0.97% | 2.32% | 2.88% | 4.5% | 5.2% | 2.92% | 6.68% | 0.91% | 6.67% | 1.08% | 3.99% | 1.72% | 11.1% | 3.13% | 9.47% | 2.32% | 8.78% | -0.54% |
| CCNC(=O)O[C@H]1CN[C@H](C#Cc2cc3ncnc(Nc4ccc(OCc5cccc(F)c5)c(Cl)c4)c3s2)C1 | 3.45% | 1.18% | 2.85% | 1.55% | 1.53% | 2.87% | 2.32% | 1.89% | 2.65% | 2.76% | 2.72% | 0.88% | 1.97% | 4.18% | 4.99% | 2.75% | 4.73% | 0.73% | 5.72% | -0.45% |
| COc1ccc(-c2nn3ncccc3c2-c2ccnc(Nc3ccc4c(c3)OCCO4)n2)cc1 | 2.06% | -1.54% | -0.74% | 0.19% | 0.03% | 30.9% | 37% | 0.34% | 2.66% | 3% | 1.83% | 1.34% | 0.93% | -1.54% | 2.58% | 0.71% | 0.14% | -0.13% | 1.25% | -1.35% |
| CCCN(CCS(C)(=O)=O)Cc1ccc(-c2ccc3ncnc(Nc4ccc(OCc5cccc(F)c5)c(Cl)c4)c3c2)o1 | 8.65% | 0.95% | 0.44% | 3.34% | 3.18% | 7.91% | 7.63% | 0.08% | 0.29% | -1.25% | -0.4% | 0.58% | -0.36% | 3.57% | 3.34% | 3.79% | 9.77% | 2.98% | 10.9% | -0.65% |
| COc1cc2c(cc1Nc1nc(Nc3ccsc3C(N)=O)c3cc[nH]c3n1)N(C(=O)CN(C)C)CCC2(C)C | 5.25% | 1.46% | 5.94% | -0.48% | -0.86% | -0.72% | -0.02% | 6.98% | 11.9% | 5.88% | 7.59% | 4.25% | 6.44% | 6.08% | 14.8% | 3.09% | 6.26% | 1.36% | 3.03% | 1.24% |
| Nc1nc(-c2ccc(F)cc2)c(-c2ccc3ncccc3n2)s1 | 4.25% | 1.89% | 1.19% | 2.16% | 1.53% | 11.3% | 24.6% | 4.82% | 7.14% | 3.4% | 3.12% | 2.07% | 2.43% | 4.85% | 22.3% | 4.39% | 8.56% | 1.91% | 5.26% | 0.92% |
| CCn1c(-c2nonc2N)nc2cnc(Oc3cccc(NC(=O)c4ccc(N(C)C)cc4)c3)cc21 | 0.59% | 0.41% | 0.72% | 1.12% | 0.16% | 2.53% | 2.85% | 2.53% | 10.8% | 2.76% | 12.2% | 0.81% | 3.87% | 8.41% | 44.2% | 2.31% | 11.5% | 3.41% | 27.8% | 0.56% |
| O=C(O[C@H]1CN[C@H](C#Cc2cc3ncnc(Nc4ccc(Cc5ccccc5)cc4)c3s2)C1)N1CCOCC1 | 2.13% | -0.4% | 2.31% | 0.76% | -0.1% | 3.66% | 3.19% | 1.63% | 2.56% | 2.46% | 2.78% | 1.7% | 0.44% | 0.46% | -1.31% | 2.67% | 7.67% | 9.26% | 48.1% | -0.11% |
| COc1cc2ncn(-c3cc(OCc4ccccc4C(F)(F)F)c(C(=O)N(C)C)s3)c2cc1OC | -1.63% | -2.64% | 3.14% | -0.07% | -0.4% | -1.65% | 0.87% | 0.44% | 1.45% | 0.15% | 3.36% | -0.78% | 0.92% | 2.15% | 1.97% | 0.52% | 3.31% | -0.13% | 2.71% | -2.4% |
| CN1CCC(n2cnc(-c3ccc(F)cc3)c2-c2ccnc(N)n2)CC1 | 2.09% | 0.59% | 1.94% | 0.99% | 0.33% | 17.1% | 33.5% | 1.8% | 6.88% | 0.93% | 6.18% | 0.14% | 0.48% | 2.15% | 12.9% | 8.32% | 41.2% | 3.66% | 16.9% | -1.15% |
| Cc1cccc(Nc2ncc(-c3ccccc3)o2)c1 | 3.39% | -0.51% | 1.2% | 1.15% | 3.82% | 3.13% | 4.32% | 2.41% | 8.07% | 3.98% | 9.41% | 1.51% | 6.57% | 3.78% | 9.64% | 1.9% | 1.76% | 3.35% | 8.3% | 2.22% |
| COc1ccc(CNC(=O)c2ccc(-c3cc(-c4nnc(C)o4)ccc3C)cc2)cc1 | 10.2% | 1.92% | 2.89% | 4.31% | 5.53% | 14.5% | 29.3% | 1.53% | 2.91% | 1.55% | 0.99% | 2.25% | 1.91% | 0.76% | 1.99% | 4.23% | 9.25% | 4.37% | 8.59% | 1.99% |
| [O-][S+]1CCN(Cc2ccc(-c3ccc4ncnc(Nc5ccc(OCc6cccc(F)c6)c(Cl)c5)c4c3)o2)CC1 | 6.25% | 0.51% | 2.24% | 1.68% | 1.59% | 7.01% | 7.37% | 4.1% | 3.65% | 3.31% | 1.78% | 3.49% | 3.99% | 7.16% | 5.89% | 2.71% | 6.2% | 1.46% | 6.51% | 2.19% |
| Cc1ccc2c(-c3ccnc(Nc4ccccc4)n3)c(-c3ccc(F)cc3)nn2n1 | 5.85% | 1.21% | 1.97% | 1.27% | 1.49% | 32.5% | 36% | 2.17% | 2.96% | 3.81% | 0.65% | 1.31% | 1.67% | 1.41% | 5.51% | 0.98% | 1.88% | 0.04% | 0.75% | 0.87% |
